PubChem BioAssay (NCATS)
Results filed as inconclusive are left out. Activity calls are given as the source filed them. The call rests on the fitted dose curve; in most records, active means well fitted curve in the direction sought with a large enough effect; inconclusive means small, poorly fitted or top-dose-only effect, or another doubt; inactive means no such curve, though single readings can be large; an effect the other way counts as inactive or inconclusive.

Experiments:
[1] = qHTS of pediatric cancer cell lines to identify multiple opportunities for drug repurposing: Confirmatory screen for LAN-5 cells (AID 1347113); conditions: LAN-5 neuroblastoma cell viability; series mostly up to 45.9 µM; further: potency means the concentration at half of the fitted maximal effect; nearly all actives have a fitted effect of over 65% in size
In short: (§1)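 Viability after 48 h compound treatment at 37C, 500-1,000 cells/well, read as ATP luminescence with CellTiter-Glo. Primary screens used 11-point (MIPE, 0.78 nM-46 µM) or 8-point (NPC, 0.59 nM-46 µM) final concentrations; follow-up screens used 11-point dilutions.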

[2] = qHTS of pediatric cancer cell lines to identify multiple opportunities for drug repurposing: Confirmatory screen for DAOY cells (AID 1347114); conditions: DAOY medulloblastoma cells viability, cytotoxicity qHTS; series mostly up to 45.9 µM; further: nearly all actives have a fitted effect of over 65% in size; further: potency means the concentration at half of the fitted maximal effect
In short: (§2)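 Viability measured as metabolically active cells via CellTiter-Glo luminescence following 48 hours of compound exposure, 11-point dilutions in confirmatory testing. 500-1,000 cells/well plated 5 hours before dosing; controls were DMSO and 2.3 µM bortezomib.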

[3] = qHTS of pediatric cancer cell lines to identify multiple opportunities for drug repurposing: Confirmatory screen for NB-EBc1 cells (AID 1347115); conditions: NB-EBc1 neuroblastoma cells, viability (cytotoxicity); series mostly up to 45.9 µM;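 further: cells exposed to compound for 48 h before the viability read; nearly all actives have a fitted effect of over 45% in size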; further: potency means the concentration at half of the fitted maximal effect
In short: as §1

[4] = qHTS of pediatric cancer cell lines to identify multiple opportunities for drug repurposing: Confirmatory screen for BT-37 cells (AID 1347117); conditions: BT-37 pediatric cancer cells, viability; series mostly up to 45.9 µM; further: nearly all actives have a fitted effect of over 55% in size; further: potency means the concentration at half of the fitted maximal effect
In short: as §1

[5] = qHTS of pediatric cancer cell lines to identify multiple opportunities for drug repurposing: Confirmatory screen for U-2 OS cells (AID 1347122); conditions: U-2 OS osteosarcoma cell viability; series mostly up to 45.9 µM; further: nearly all actives have a fitted effect of over 65% in size; further: potency means the concentration at half of the fitted maximal effect
In short: as §1

[6] = qHTS of pediatric cancer cell lines to identify multiple opportunities for drug repurposing: Confirmatory screen for Rh41 cells (AID 1347123); conditions: Rh41 rhabdomyosarcoma cells, viability/cytotoxicity qHTS; series mostly up to 45.9 µM; further: nearly all actives have a fitted effect of over 60% in size; further: potency means the concentration at half of the fitted maximal effect
In short: as §1

[7] = qHTS of pediatric cancer cell lines to identify multiple opportunities for drug repurposing: Confirmatory screen for OHS-50 cells (AID 1347128); conditions: OHS-50 osteosarcoma cells viability; series mostly up to 45.9 µM;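 further: compound exposure lasted 48 h at 37 degrees C; nearly all actives have a fitted effect of over 55% in size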; further: potency means the concentration at half of the fitted maximal effect
In short: as §1

[8] = tested on: Zika virus NS2B-NS3 protease; assay: Primary screen GU AMC qHTS for Zika virus inhibitors (AID 1347154); conditions: Zika NS2B-NS3 unlinked protease, AMC fluorogenic substrate; series mostly up to 54.1 µM; further: nearly all actives have a fitted effect of over 70% in size
In short: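 Unlinked Zika NS2B hydrophilic domain–NS3 protease complex at 25 nM in 10 mM Tris-HCl pH 8.0, 0.01% Tween 20, with an AMC peptide substrate. Fluorescence change (340/450 nm) over 15 min at room temperature, normalized to controls, fitted to 4-parameter Hill.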

[9] = qHTS of pediatric cancer cell lines to identify multiple opportunities for drug repurposing: Confirmatory screen for SJ-GBM2 cells (AID 1347116); conditions: SJ-GBM2 glioblastoma cells, viability; series mostly up to 45.9 µM; further: nearly all actives have a fitted effect of over 60% in size; further: potency means the concentration at half of the fitted maximal effect
In short: as §2

[10] = qHTS of pediatric cancer cell lines to identify multiple opportunities for drug repurposing: Confirmatory screen for TC32 cells (AID 1347118); conditions: TC32 Ewing sarcoma cells viability qHTS; series mostly up to 45.9 µM;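 further: cells exposed to compound for 48 h before the read; nearly all actives have a fitted effect of over 65% in size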; further: potency means the concentration at half of the fitted maximal effect
In short: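 Luminescent CellTiter-Glo read-out of metabolically active TC32 cells after 48 h compound exposure. Primary: MIPE 11-point, 0.78 nM–46 µM; NPC 8-point, 0.59 nM–46 µM. Confirmatory: 11-point dilutions.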

[11] = qHTS of pediatric cancer cell lines to identify multiple opportunities for drug repurposing: Confirmatory screen for control Hh wild type fibroblast cells (AID 1347121); conditions: viability qHTS; series mostly up to 45.9 µM; further: nearly all actives have a fitted effect of over 70% in size; further: potency means the concentration at half of the fitted maximal effect
In short: as §1

[12] = qHTS of pediatric cancer cell lines to identify multiple opportunities for drug repurposing: Confirmatory screen for RD cells (AID 1347124); conditions: RD rhabdomyosarcoma cell viability; series mostly up to 45.9 µM; further: potency means the concentration at half of the fitted maximal effect
In short: as §1

[13] = qHTS of pediatric cancer cell lines to identify multiple opportunities for drug repurposing: Confirmatory screen for Rh30 cells (AID 1347126); conditions: Rh30 rhabdomyosarcoma cell viability; series mostly up to 45.9 µM; further: nearly all actives have a fitted effect of over 55% in size; further: potency means the concentration at half of the fitted maximal effect
In short: as §1

[14] = qHTS of pediatric cancer cell lines to identify multiple opportunities for drug repurposing: Confirmatory screen for Saos-2 cells (AID 1347127); conditions: Saos-2 osteosarcoma cell viability; series mostly up to 45.9 µM; further: nearly all actives have a fitted effect of over 60% in size; further: potency means the concentration at half of the fitted maximal effect
In short: as §1

[15] = qHTS of pediatric cancer cell lines to identify multiple opportunities for drug repurposing: Confirmatory screen for SK-N-SH cells (AID 1347129); conditions: SK-N-SH neuroblastoma cell viability; series mostly up to 46.1 µM;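 further: cells exposed to compound for 48 h before viability read; nearly all actives have a fitted effect of over 60% in size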; further: potency means the concentration at half of the fitted maximal effect
In short: as §1

Furin (Homo sapiens) = Furin (Homo sapiens) (UniProt P09958); assay: Furin counterscreen qHTS for Zika virus inhibitors (AID 1347149); conditions: furin enzymatic counterscreen, fluorogenic substrate; series mostly up to 57.5 µM;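 further: purified recombinant full-length human furin enzyme at 5 nM; fluorescence gain from furin cutting a BOC-RVRR-AMC peptide substrate over 15 min; top concentration of the series differs between compounds; nearly all actives have a fitted effect of over 70% in size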
In short: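 Fluorogenic cleavage of BOC-RVRR-AMC (2 microM final, Km ~15 µM) was monitored (ex 340, em 450 nm) at 37C after 15 min RT preincubation of 5 nM furin with compounds in HEPES pH 7.0 buffer with CaCl2 and Triton X-100. Percent inhibition was fitted to a 4-parameter Hill curve.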

Furin (Homo sapiens), sequence (P09958 whole entry, looked up): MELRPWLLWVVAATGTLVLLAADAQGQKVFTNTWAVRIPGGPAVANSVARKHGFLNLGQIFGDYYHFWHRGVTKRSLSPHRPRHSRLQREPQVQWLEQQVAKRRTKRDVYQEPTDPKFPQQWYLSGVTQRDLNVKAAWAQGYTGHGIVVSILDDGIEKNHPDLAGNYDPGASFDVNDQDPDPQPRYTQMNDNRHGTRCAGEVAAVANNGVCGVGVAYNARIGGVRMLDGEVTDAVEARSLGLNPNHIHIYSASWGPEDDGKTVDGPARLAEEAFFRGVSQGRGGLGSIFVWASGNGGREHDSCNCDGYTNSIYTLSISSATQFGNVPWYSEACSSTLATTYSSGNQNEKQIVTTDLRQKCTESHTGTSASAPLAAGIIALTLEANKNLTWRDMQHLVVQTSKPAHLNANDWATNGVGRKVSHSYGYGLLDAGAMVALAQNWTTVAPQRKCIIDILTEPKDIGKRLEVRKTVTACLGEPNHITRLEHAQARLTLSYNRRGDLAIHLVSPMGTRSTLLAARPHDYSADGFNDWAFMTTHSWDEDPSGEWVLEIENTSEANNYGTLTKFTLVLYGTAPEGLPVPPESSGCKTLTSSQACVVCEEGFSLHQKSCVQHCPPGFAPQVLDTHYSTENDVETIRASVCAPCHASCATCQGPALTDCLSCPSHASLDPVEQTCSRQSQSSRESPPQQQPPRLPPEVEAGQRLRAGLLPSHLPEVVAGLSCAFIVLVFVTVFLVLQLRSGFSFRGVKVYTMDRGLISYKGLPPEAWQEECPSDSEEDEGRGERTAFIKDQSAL

Cc1c(C(=O)Nc2cccc(C(F)(F)F)c2)cc(-c2ccccc2)n1CCCN1CCOCC1
Potency [1]: 42.7 µM (active) | Potency [2]: 38 µM (active) | Potency [3]: 42.7 µM (active) | Potency [4]: 42.7 µM (active) | Potency [5]: 24 µM (active) | Potency [6]: 21.4 µM (active) | Potency [7]: 42.7 µM (active) | Potency [8]: inactive

CC(C)(C)C(O)C(Oc1ccc(Cl)cc1)n1cncn1 (stereo not given)
Potency [2]: inactive | Potency [3]: inactive | Potency [9]: inactive | Potency [4]: inactive | Potency [10]: inactive | Potency [11]: inactive | Potency [5]: inactive | Potency [6]: inactive | Potency [12]: inactive | Potency [13]: inactive | Potency [14]: inactive | Potency [7]: inactive | Potency [15]: inactive | Potency [8]: inactive

CC[C@H]1C=CC=CC[C@@H](C)[C@H](O)[C@@](C)(O)C(=O)[C@@H](C)[C@H](O)[C@@H](C)C(=O)[C@@H](C)[C@H](O)[C@@H](C)C=CC(=O)O[C@@H]2[C@@H](C)[C@H](CC1)O[C@]1(CC[C@H](C)[C@H](C[C@@H](C)O)O1)[C@H]2C
Potency [2]: 0.0037 µM (active) | Potency [3]: 0.208 µM (active) | Potency [9]: 20.8 µM (active) | Potency [4]: 0.0585 µM (active) | Potency [10]: 1.85 µM (active) | Potency [11]: 0.117 µM (active) | Potency [5]: 0.0046 µM (active) | Potency [12]: 4.14 µM (active) | Potency [7]: inactive

C[C@@H]1O[C@@H](O[C@@H]2C=C3CC[C@@H]4[C@@H](CC[C@]5(C)[C@H](c6ccc(=O)oc6)CC[C@@]45O)[C@@]3(C)CC2)[C@H](O)[C@H](O)[C@H]1O
Potency [1]: 0.0585 µM (active) | Potency [2]: 0.0074 µM (active) | Potency [3]: 0.0261 µM (active) | Potency [9]: 0.0585 µM (active) | Potency [4]: 0.0131 µM (active) | Potency [10]: 0.0233 µM (active) | Potency [5]: 0.0165 µM (active) | Potency [6]: 0.0165 µM (active) | Potency [12]: 0.0165 µM (active) | Potency [13]: 0.0465 µM (active) | Potency [14]: 0.185 µM (active) | Potency [7]: 0.0165 µM (active)

CC1=C(O)C(=O)C=C2C1=CC=C1[C@@]2(C)CC[C@@]2(C)[C@@H]3C[C@](C)(C(=O)O)CC[C@]3(C)CC[C@]12C
Potency [1]: 1.85 µM (active) | Potency [2]: 1.65 µM (active) | Potency [3]: 2.61 µM (active) | Potency [9]: 2.61 µM (active) | Potency [4]: 4.65 µM (active) | Potency [10]: 1.31 µM (active) | Potency [11]: 4.14 µM (active) | Potency [5]: 0.928 µM (active) | Potency [6]: 1.47 µM (active) | Potency [12]: 1.17 µM (active) | Potency [13]: 1.85 µM (active) | Potency [14]: 3.29 µM (active) | Potency [7]: 2.61 µM (active) | Potency [15]: 2.96 µM (active) | Potency (Furin (Homo sapiens)): inactive

C[C@@]12OC(=O)[C@]1([C@@H](O)[C@@H]1C=CCCC1)NC(=O)[C@H]2CCCl
Potency [1]: 0.737 µM (active) | Potency [2]: 0.657 µM (active) | Potency [9]: 0.737 µM (active) | Potency [11]: 4.14 µM (active) | Potency [5]: 0.329 µM (active) | Potency [6]: 0.329 µM (active) | Potency [12]: 0.737 µM (active) | Potency [14]: 1.17 µM (active) | Potency [15]: 2.35 µM (active) | Potency [8]: inactive

CC=C(C)C(=O)O[C@H]1C(C)=C2[C@@H]3OC(=O)[C@@](C)(O)[C@@]3(O)[C@@H](OC(=O)CCC)C[C@](C)(OC(C)=O)[C@@H]2[C@@H]1OC(=O)CCCCCCC
Potency [2]: inactive | Potency [3]: inactive | Potency [4]: inactive | Potency [10]: inactive | Potency [11]: inactive | Potency [5]: inactive | Potency [6]: inactive | Potency [12]: inactive | Potency [15]: inactive

COc1cc([C@@H]2c3cc4c(cc3[C@@H](O)C3COC(=O)C32)OCO4)cc(OC)c1O (stereo not given in full)
Potency [2]: 0.185 µM (active) | Potency [3]: 3.69 µM (active) | Potency [9]: inactive | Potency [4]: 0.737 µM (active) | Potency [10]: 0.585 µM (active) | Potency [11]: inactive | Potency [13]: inactive | Potency [14]: inactive | Potency [7]: inactive | Potency [15]: inactive | Potency [8]: inactive

O=[N+]([O-])c1c(Cl)c(Cl)cc(Cl)c1Cl
Potency [2]: inactive | Potency [11]: inactive | Potency [5]: inactive | Potency [6]: inactive | Potency [12]: inactive | Potency [13]: inactive | Potency [15]: inactive | Potency (Furin (Homo sapiens)): inactive

COc1cc2cc(c1Cl)N(C)C(=O)C[C@H](OC(=O)C(C)C)[C@]1(C)O[C@H]1[C@H](C)[C@@H]1C[C@@](O)(NC(=O)O1)[C@H](OC)C=CC=C(C)C2
Potency [1]: 1.17 µM (active) | Potency [2]: 0.0037 µM (active) | Potency [4]: 0.001 µM (active) | Potency [10]: 0.0004 µM (active) | Potency [11]: inactive | Potency [13]: inactive | Potency [14]: 26.1 µM (active) | Potency [7]: 0.0117 µM (active) | Potency [8]: inactive

Cc1ccccc1-n1c(Cn2ncc3c(N)ncnc32)nc2cccc(C)c2c1=O
Potency [1]: 0.522 µM (active) | Potency [2]: inactive | Potency [9]: inactive | Potency [4]: 0.293 µM (active) | Potency [10]: 1.85 µM (active) | Potency [11]: inactive | Potency [5]: inactive | Potency [6]: inactive | Potency [13]: inactive | Potency [7]: 23.3 µM (active) | Potency [15]: inactive

CO[C@H]1CCC(O[C@H]2C[C@H]([C@]3(C)CC[C@]4(C[C@H](O)[C@@H](C)[C@@H]([C@@H](C)C=C(C)C(=O)[C@H](C)C[C@H](C)C(=O)O)O4)O3)O[C@]3(O[C@@H]([C@H]4O[C@@](O)(CO)[C@H](C)C[C@H]4C)C[C@H]3C)[C@H]2C)O[C@H]1C (stereo not given in full)
Potency [1]: 2.33 µM (active) | Potency [2]: 20.8 µM (active) | Potency [5]: 5.22 µM (active) | Potency [6]: 1.47 µM (active) | Potency [12]: inactive | Potency [13]: inactive | Potency [7]: 2.61 µM (active) | Potency [15]: 5.26 µM (active) | Potency [8]: inactive

O=C(Nc1ccncc1)C(=O)c1cn(Cc2ccc(Cl)cc2)c2ccccc12
Potency [2]: 0.293 µM (active) | Potency [4]: 0.827 µM (active) | Potency [10]: 0.233 µM (active) | Potency [5]: 0.465 µM (active) | Potency [6]: 0.465 µM (active) | Potency [12]: 0.414 µM (active) | Potency [13]: inactive | Potency [14]: 0.585 µM (active) | Potency [7]: 0.928 µM (active) | Potency [8]: inactive
